The values below come from PubChem BioAssay (Tox21).

Values joined by “and” are separate entries in the source; they are usually repeats but may differ in a detail not shown here. Identical values can stand only once. Records with an inconclusive call do not appear. Some structures have more than one record in an assay (separate samples or runs), and their calls can disagree. Active and inactive are the calls of the source. Unless noted, calls follow the shape of the dose curve; as a rule, active = well fitted curve in the direction sought with a large enough effect in the repeat runs; inconclusive = weak or mixed curves; inactive = no such curve, though single readings can be large; an effect the other way counts as inactive or inconclusive.

A short description of test [1]: qHTS assay to identify small molecule antagonists of the sonic hedgehog signaling (Shh) pathway (AID 1259369; calls by dose curve; also: nearly all actives have a fitted effect of over 45% in size; also: potency is read from the fitted curve at half-maximal effect). The essentials:
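NIH/3T3 stable Gli1-Luc clone, 2,000 cells/well, 4hr settle; cpd + conditioned medium 24hr; Luc reagent 30min RT; luminescence.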

Test [2] can be described thus: qHTS assay to identify small molecule agonists of the androgen receptor (AR) signaling pathway in the presence of an antagonist - cell viability counter screen (AID 1259379). Also: nearly all actives have a fitted effect of over 25% in size. Also: potency is read from the fitted curve at half-maximal effect. Summed up:
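MDA-kb2 viability measured by CellTiter-Fluor fluorescence in the same wells as the luciferase signal; nilutamide 3.0uM final; 15-point compound titration; 16 hr at 37C.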
In general terms: qHTS replaces the single test concentration by a dilution series.

The target of test [3] is Androgen receptor (Homo sapiens) (UniProt P10275). Kind of test: qHTS assay to identify small molecule agonists of the androgen receptor (AR) signaling pathway in the presence of an antagonist (AID 1259381; calls by dose curve; also: nearly all actives have a fitted effect of over 15% in size). Summed up:
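Luminescent ONE-Glo read, 30min at room temperature, follows 16hr compound exposure (15 concentrations) of MDA-kb2 cells at 37C, 0% CO2, with nilutamide added at 3.0uM final.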

Test [4] in a line: qHTS assay to identify small molecule antagonists of the estrogen receptor beta (ER-beta) signaling pathway - cell viability counter screen (AID 1259382). Also: nearly all actives have a fitted effect of over 55% in size. Also: potency is read from the fitted curve at half-maximal effect. The essentials:
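Readout: luminescence, CellTiter-Glo, same wells as bla assay. System: ER-beta-UAS-bla GripTite HEK293T, 2% charcoal-stripped FBS. Exposure: compounds plus 1nM 17-beta-estradiol, 16 hr, 37C.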

The nature of test [5]: qHTS assay to identify small molecule agonists or antagonists of the thyroid stimulating hormone receptor (TSHR) signaling pathway - wild type cell line counter screen (AID 1259384; calls by dose curve). Summed up:
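Wild-type Hek293 cells, 800/well, 18 h at 37C, then compound with Ro20-1724 for 30 min RT. cAMP by HTRF (cAMP-d2/anti-cAMP cryptate), 1 h RT, fluorescence read. 15 concentrations, triplicates.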

In test [6] the target is Thyrotropin receptor (Homo sapiens) (UniProt P16473). Kind of test: qHTS assay to identify small molecule antagonists of the thyroid stimulating hormone receptor (TSHR) signaling pathway (AID 1259385; calls by dose curve; also: nearly all actives have a fitted effect of over 20% in size). Summed up:
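TSHR-HEK293 cells (800/well) plated 18 h, then compounds with Ro20-1724 and TSH at 1.5 ng/mL final, 30 min at room temperature. cAMP quantified by HTRF (cAMP-d2/anti-cAMP-cryptate, 1 h); 15 concentrations in triplicate.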

The nature of test [7]: qHTS assay to identify small molecule agonists of the estrogen receptor alpha (ER-alpha) signaling pathway in the presence of an antagonist - cell viability counter screen (AID 1259386).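 Also: cells exposed to compounds for 22 h at 37 °C before the viability read; nearly all actives have a fitted effect of over 30% in size.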 Also: potency is read from the fitted curve at half-maximal effect. The essentials:
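The test measures whether compounds kill ER-alpha reporter cells (VM7Luc4E2) under antagonist co-treatment (ICI-182,780, 10.0nM). Fluorescence from CellTiter-Fluor is read after a 22hr exposure.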

Test [8] deals with Progesterone receptor (Homo sapiens) (UniProt P06401). Kind of test: qHTS assay to identify small molecule agonists of the progesterone receptor (PR) signaling pathway (AID 1346784; calls by dose curve; also: nearly all actives have a fitted effect of over 30% in size). Summed up:
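Seed PR-UAS-bla HEK 293T cells (2% charcoal-stripped FBS), incubate 6 hr at 37C; add compounds in DMSO, 16 hr at 37C; add LiveBLAzer B/G substrate, 2 hr RT; read fluorescence intensity.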

The target is the same in test [9]. As to the kind of experiment: qHTS assay to identify small molecule antagonists of the progesterone receptor (PR) signaling pathway (AID 1346795; active = well fitted inhibition curve with a large enough effect in the signal ratio in the repeat runs, not every such curve was filed as active; the % refers to the signal ratio; also: potency is read from the fitted curve at half-maximal effect). The essentials:
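Screening used a GripTite HEK293T line with PR-responsive UAS-beta-lactamase. Cells were challenged with compound in the presence of 1 nM R5020 final for 16 hr at 37C; B/G FRET substrate, 2 hr room temperature, fluorescence.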

Test [10] can be described thus: qHTS assay to identify small molecule antagonists of the progesterone receptor (PR) signaling pathway - cell viability counter screen (AID 1346798). Also: nearly all actives have a fitted effect of over 50% in size. Also: potency is read from the fitted curve at half-maximal effect. Summed up: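 Measures cytotoxicity in parallel with the PR antagonist reporter read: HEK293T PR-UAS-bla cells get compound and R5020 for 16 hr, and remaining viable cells are quantified by CellTiter-Glo luminescence.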

A short description of test [11]: qHTS assay to identify small molecule antagonists of the TGF-beta/Smad signaling pathway - cell viability counter screen (AID 1346824). Also: nearly all actives have a fitted effect of over 50% in size. Summed up:
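SBE-bla HEK 293T cells, incubated overnight, then compound plus 0.25 ng/mL TGF-beta1 (stock added) for 5 hr at 37 C. Viability was read in the same wells by CellTiter-Glo luminescence after 30 min at room temperature.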

Test [12] in a line: qHTS assay to identify small molecule agonists of the TGF-beta/Smad signaling pathway - cell viability counter screen (AID 1346829). Also: top concentration of the series differs between compounds; nearly all actives have a fitted effect of over 45% in size. Summed up: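 Luminescence from CellTiter-Glo, read after a 30 min room-temperature incubation, gives cell viability of SBE-bla HEK 293T cells treated 5 hr with compounds at 37 C.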
In test [13] the target is Thyrotropin-releasing hormone receptor (Homo sapiens) (UniProt P34981). As to the kind of experiment: qHTS assay to identify small molecule antagonists of the thyrotropin-releasing hormone receptor (TRHR) signaling pathway (AID 1346877; active = well fitted inhibition curve with a large enough effect in the repeat runs, not every such curve was filed as active; also: series mostly up to about 51 µM). Summed up:
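Overnight-plated (18 h, 37 °C) HEK293 cells expressing TRHR were dye-loaded 2 h, treated with compound, then stimulated with TRH at 1 nM final. Fluorescence intensity was captured every second for 3 min.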

The nature of test [14]: qHTS assay to identify small molecule agonists of the estrogen receptor beta (ER-beta) signaling pathway - cell viability counter screen (AID 1259380). Also: nearly all actives have a fitted effect of over 30% in size. Also: potency is read from the fitted curve at half-maximal effect. The essentials: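 Measured: luminescence from CellTiter-Glo after 30 min at room temperature, added to wells already read for the LiveBLAzer FRET reporter (2 hr substrate); ER-beta-UAS-bla HEK293T cells had 16 hr compound treatment at 37C, 5% CO2.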

The target of test [15] is Estrogen receptor (Homo sapiens) (UniProt P03372). As to the kind of experiment: qHTS assay to identify small molecule agonists of the estrogen receptor alpha (ER-alpha) signaling pathway in the presence of an antagonist (AID 1259383; calls by dose curve; also: top concentration of the series differs between compounds; nearly all actives have a fitted effect of over 15% in size). Summed up: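 Quantitative HTS confirmation: compounds titrated at 15 concentrations onto estrogen-deprived VM7Luc4E2 cells carrying a four-ERE luciferase construct, with ICI-182,780 present at 10.0nM final. Signal is luminescence after 22hr exposure.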
Sequence of Estrogen receptor (Homo sapiens) (P03372 whole entry, looked up): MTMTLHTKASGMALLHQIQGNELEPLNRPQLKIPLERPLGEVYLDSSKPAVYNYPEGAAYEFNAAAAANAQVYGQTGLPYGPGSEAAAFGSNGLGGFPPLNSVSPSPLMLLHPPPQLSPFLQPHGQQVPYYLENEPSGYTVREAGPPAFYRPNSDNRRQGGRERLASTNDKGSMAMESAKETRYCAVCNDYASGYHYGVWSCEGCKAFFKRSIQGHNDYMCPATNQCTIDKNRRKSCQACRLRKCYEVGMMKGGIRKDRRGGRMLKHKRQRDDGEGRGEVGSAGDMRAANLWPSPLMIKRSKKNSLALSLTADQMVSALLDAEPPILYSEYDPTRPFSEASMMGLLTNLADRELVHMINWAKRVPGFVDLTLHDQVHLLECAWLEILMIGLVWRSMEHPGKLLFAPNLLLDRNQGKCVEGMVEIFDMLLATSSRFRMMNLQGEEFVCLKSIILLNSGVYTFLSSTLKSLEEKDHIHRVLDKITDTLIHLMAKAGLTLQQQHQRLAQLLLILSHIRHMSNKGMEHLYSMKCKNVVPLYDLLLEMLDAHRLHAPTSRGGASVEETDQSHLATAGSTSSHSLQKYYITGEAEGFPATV

Test [16] can be described thus: qHTS assay to identify small molecule agonists of the progesterone receptor (PR) signaling pathway - cell viability counter screen (AID 1346799; calls by dose curve; also: nearly all actives have a fitted effect of over 45% in size; also: potency is read from the fitted curve at half-maximal effect). The essentials:
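Using the same plates as the PR reporter screen, HEK293T PR-UAS-bla cells received compounds for 16 hr at 37C and were then lysed with CellTiter-Glo; luminescence was read 30 min later at room temperature.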

The target of test [17] is Thyrotropin-releasing hormone receptor (Homo sapiens) (UniProt P34981). Kind of test: qHTS assay to identify small molecule agonists of the thyrotropin-releasing hormone receptor (TRHR) signaling pathway (AID 1346891; calls by dose curve;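 also: HEK293 cells expressing TRHR with calcium dye readout; series mostly up to about 58 µM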). The essentials: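 Overnight-plated (18 h, 37 °C, 5% CO2) TRHR-Hek293 cells; 2 h calcium dye at 37 °C; compound in DMSO; 3-min kinetic fluorescence read.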
Sequence of Thyrotropin-releasing hormone receptor (Homo sapiens) (P34981 whole entry, looked up): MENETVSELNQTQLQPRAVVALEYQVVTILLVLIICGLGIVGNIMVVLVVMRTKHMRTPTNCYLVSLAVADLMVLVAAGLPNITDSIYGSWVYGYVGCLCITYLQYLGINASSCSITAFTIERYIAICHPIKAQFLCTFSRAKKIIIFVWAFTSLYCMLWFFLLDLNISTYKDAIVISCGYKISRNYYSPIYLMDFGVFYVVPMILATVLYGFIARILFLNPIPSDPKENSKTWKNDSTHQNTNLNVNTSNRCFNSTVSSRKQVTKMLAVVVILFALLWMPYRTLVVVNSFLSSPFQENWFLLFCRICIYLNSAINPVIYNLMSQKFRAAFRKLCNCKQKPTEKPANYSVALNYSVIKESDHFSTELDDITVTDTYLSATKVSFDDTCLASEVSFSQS

Test [18] in a line: qHTS assay to identify small molecule agonists of the TGF-beta/Smad signaling pathway (AID 1346859; active = well fitted activation curve with a large enough effect in the signal ratio in the repeat runs, not every such curve was filed as active; the % refers to the signal ratio; also: series mostly up to about 77 µM). The essentials:
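Beta-lactamase reporter activity downstream of Smad binding elements was measured in stably transfected HEK 293T cells; compounds were incubated for 5 hr, substrate for 2 hr at room temperature.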

Test [19] concerns the target Estrogen receptor beta (Homo sapiens) (UniProt Q92731). As to the kind of experiment: qHTS assay to identify small molecule agonists of the estrogen receptor beta (ER-beta) signaling pathway (AID 1259377; active = well fitted activation curve with a large enough effect in the signal ratio in the repeat runs, not every such curve was filed as active; the % refers to the signal ratio). The essentials:
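Screening used GripTite ER-beta-UAS-bla cells held in 2% charcoal-stripped FBS medium. After overnight (16 hr) compound incubation at 37C, beta-lactamase activity was detected with a FRET substrate by fluorescence.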

Sequence of Thyrotropin receptor (Homo sapiens) (P16473 whole entry, looked up): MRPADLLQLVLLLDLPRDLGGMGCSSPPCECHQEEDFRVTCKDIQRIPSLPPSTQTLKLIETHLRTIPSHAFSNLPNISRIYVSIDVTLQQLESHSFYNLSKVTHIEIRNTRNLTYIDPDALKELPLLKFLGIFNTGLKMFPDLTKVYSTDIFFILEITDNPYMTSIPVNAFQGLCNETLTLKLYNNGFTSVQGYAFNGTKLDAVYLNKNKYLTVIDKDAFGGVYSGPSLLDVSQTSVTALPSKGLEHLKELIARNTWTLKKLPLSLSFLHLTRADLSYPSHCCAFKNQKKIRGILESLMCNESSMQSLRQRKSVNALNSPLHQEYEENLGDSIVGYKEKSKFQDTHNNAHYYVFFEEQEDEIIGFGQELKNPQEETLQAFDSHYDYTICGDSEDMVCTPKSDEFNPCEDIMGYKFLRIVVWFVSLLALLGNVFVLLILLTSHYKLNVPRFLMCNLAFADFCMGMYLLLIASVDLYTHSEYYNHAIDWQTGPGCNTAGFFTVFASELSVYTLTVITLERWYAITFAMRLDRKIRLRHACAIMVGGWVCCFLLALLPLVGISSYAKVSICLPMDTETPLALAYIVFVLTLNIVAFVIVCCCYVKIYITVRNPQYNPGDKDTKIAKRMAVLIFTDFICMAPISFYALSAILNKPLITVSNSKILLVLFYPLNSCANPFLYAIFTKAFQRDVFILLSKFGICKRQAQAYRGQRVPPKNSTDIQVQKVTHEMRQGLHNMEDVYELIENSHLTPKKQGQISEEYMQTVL
Sequence of Progesterone receptor (Homo sapiens) (P06401 whole entry, looked up): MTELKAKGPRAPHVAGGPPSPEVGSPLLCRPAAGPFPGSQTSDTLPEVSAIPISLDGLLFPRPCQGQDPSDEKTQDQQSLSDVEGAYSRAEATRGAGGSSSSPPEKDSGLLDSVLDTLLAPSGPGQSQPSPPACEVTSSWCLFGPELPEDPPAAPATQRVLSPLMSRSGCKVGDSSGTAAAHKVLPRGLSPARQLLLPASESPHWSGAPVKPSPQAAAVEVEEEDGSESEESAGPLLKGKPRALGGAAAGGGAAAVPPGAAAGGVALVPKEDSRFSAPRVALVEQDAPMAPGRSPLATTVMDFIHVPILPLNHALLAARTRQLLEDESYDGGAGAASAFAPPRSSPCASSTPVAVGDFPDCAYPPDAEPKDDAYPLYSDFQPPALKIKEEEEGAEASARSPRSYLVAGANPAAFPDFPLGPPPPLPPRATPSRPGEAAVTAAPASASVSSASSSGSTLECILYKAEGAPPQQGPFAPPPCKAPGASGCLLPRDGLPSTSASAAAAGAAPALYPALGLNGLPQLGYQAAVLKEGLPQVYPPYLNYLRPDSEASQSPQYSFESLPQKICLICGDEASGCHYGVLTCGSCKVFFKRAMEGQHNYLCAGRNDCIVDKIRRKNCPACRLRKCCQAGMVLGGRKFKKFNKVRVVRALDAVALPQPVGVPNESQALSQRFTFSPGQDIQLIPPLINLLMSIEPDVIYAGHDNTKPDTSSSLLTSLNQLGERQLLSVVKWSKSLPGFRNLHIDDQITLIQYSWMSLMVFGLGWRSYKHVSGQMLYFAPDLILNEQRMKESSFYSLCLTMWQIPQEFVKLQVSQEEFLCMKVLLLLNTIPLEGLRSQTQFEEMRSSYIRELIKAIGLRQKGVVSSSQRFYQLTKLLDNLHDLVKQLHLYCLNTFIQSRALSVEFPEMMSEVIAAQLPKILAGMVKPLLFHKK
Sequence of Androgen receptor (Homo sapiens) (P10275 whole entry, looked up): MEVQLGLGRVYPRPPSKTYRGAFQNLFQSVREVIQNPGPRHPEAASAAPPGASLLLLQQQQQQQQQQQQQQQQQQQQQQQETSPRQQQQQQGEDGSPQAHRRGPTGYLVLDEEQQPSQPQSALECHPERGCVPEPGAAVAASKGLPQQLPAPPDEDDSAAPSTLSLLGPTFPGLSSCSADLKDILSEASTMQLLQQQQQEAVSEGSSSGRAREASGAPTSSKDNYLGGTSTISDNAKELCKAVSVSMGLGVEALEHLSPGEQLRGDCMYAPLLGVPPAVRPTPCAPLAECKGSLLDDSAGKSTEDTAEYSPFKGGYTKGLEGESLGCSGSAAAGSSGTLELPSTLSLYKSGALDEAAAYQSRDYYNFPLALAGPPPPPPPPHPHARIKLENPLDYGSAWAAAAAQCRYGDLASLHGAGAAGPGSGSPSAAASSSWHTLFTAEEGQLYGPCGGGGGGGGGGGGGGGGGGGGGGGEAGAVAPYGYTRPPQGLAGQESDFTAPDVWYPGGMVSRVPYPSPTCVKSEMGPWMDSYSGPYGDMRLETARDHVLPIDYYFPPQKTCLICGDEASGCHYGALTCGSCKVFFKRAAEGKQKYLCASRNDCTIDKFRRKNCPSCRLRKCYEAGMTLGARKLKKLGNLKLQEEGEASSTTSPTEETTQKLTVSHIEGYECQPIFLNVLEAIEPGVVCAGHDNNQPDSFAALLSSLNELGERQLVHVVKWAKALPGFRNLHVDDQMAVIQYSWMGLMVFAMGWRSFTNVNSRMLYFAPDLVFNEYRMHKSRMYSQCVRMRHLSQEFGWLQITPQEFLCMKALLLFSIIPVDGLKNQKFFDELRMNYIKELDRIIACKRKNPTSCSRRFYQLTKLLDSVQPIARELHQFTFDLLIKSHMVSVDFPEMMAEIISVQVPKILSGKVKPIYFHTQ
Sequence of Estrogen receptor beta (Homo sapiens) (Q92731 whole entry, looked up): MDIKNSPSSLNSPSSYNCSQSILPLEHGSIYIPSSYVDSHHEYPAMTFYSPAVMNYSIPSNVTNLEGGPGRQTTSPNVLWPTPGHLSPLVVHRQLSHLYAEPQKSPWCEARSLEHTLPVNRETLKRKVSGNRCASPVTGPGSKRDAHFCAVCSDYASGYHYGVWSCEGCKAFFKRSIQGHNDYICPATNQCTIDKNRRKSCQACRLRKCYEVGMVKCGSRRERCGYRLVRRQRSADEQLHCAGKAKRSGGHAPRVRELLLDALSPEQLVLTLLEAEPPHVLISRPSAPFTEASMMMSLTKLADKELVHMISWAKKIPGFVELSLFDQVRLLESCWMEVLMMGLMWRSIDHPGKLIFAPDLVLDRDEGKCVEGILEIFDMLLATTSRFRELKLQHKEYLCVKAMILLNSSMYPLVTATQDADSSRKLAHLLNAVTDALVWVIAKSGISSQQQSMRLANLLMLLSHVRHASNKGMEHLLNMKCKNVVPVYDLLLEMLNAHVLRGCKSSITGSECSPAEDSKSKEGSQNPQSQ

In the case of `CC(C)=CC1C(C(=O)OCN2C(=O)C3=C(CCCC3)C2=O)C1(C)C` (centres undefined), the Potency entry in test [1], in [2], in [4], in [5], in [6] and in [7] was “inactive” throughout. The Potency entry in test [8], in test [9], in [10], in [11], in test [12] and in test [13] was “inactive” each time. For the same compound, the outcome in test [3] was inactive.
With `O=NN(c1ccccc1)c1ccccc1`, the Potency entry in test [1], in test [2], in test [14], in [4], in test [15] and in [5] was “inactive” throughout. Besides, the Potency entry in test [6], in test [7], in test [8], in [9], in [10] and in test [16] was “inactive” throughout. Further, the Potency result in [11], in test [12] and in test [13] was “inactive” throughout.
`CNC(=S)S`: the Potency result in [1], in test [2], in [14], in test [4], in test [15] and in [5] was “inactive” each time. In addition, the Potency entry in [6], in [7], in [8], in [9], in test [10] and in test [16] was “inactive” in each case. In addition, the Potency entry in test [11], in test [12] and in [13] was “inactive” throughout. Besides, the result in test [17] was inactive.
Turning to `[Cl-].[Cl-].[Cl-].[Fe+3]`, the Potency entry in [2], in test [14], in [4], in [7], in [8] and in test [9] was “inactive” each time. Further, the Potency entry in [10], in [16], in [11], in [12] and in test [18] was “inactive” throughout.
Take `C=CC(=O)OCC(CC)(COC(=O)C=C)COC(=O)C=C`: the Potency in [1] is 2.23 µM (active) and 3.06 µM (active); in test [2], 62.8 µM (active) and 24.3 µM (active); in [14], 62.8 µM (active) and 19.3 µM (active); in test [4], 31.5 µM (active) and 19.3 µM (active); in test [7], 70.4 µM (active) and 43.3 µM (active); in test [9], 25 µM (active) and 17.2 µM (active). The Potency in test [10] is 56 µM (active) and 43.3 µM (active); in test [16], 70.4 µM (active) and 24.3 µM (active). The outcome in [3] and in test [17] was inactive. The Potency entry in test [15], in [5], in [6], in test [8], in test [11] and in test [12] was “inactive” in each case. For the same compound, in test [13], the Potency result was “inactive”.
In the case of `CCOP(=S)(OCC)SCn1c(=O)oc2cc(Cl)ccc21`, the Potency result in test [19], in test [2], in test [14], in test [4], in test [15] and in test [5] was “inactive” each time. The Potency entry in [7], in test [8], in [10], in [16], in [11] and in test [12] was “inactive” each time. In addition, the Potency entry in test [13] was “inactive”. Besides, the result in test [17] was inactive.
`CC[n+]1c(-c2ccccc2)c2cc(N)ccc2c2ccc(N)cc21`: the Potency in test [1] was 17.1 µM (active); in test [2] it was 24.2 µM (active) and 10.6 µM (active); in test [14], 1.53 µM (active) and 1.06 µM (active); in [7] it was 48.3 µM (active) and 26.6 µM (active); in [9] it was 38.4 µM (active); in test [10], 5.31 µM (active). The Potency in test [16] was 3.76 µM (active). For the same compound, the Potency result in [15], in [8], in test [11], in test [12], in test [18] and in test [13] was “inactive” in each case. Further, in test [17], the outcome was inactive.
With `CC(C)(c1ccc(OCC2CO2)cc1)c1ccc(OCC2CO2)cc1` (centres undefined), the Potency in [1] was 15.6 µM (active); in test [14], 61.9 µM (active); in [4], 43.8 µM (active) and inactive. Also, the Potency entry in [2], in test [15], in test [5], in [6], in test [7] and in test [10] was “inactive” each time. The Potency result in test [16], in test [12], in test [18] and in test [13] was “inactive” each time. Also, the result in test [3] was inactive.
